Hits are enriched below; roughly 0.83% of the tested compounds scored in any of these assays.
Pf gametocyte: late stage P. falciparum gametocyte viability inhibitors, primary screen, ATP luminescence, HTS | P. falciparum stage V gametocytes, 24 h | actives 0.065% (n = 150,000) | inhibition, % at 10.9 µM | AID 743093, 2013;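 active means inhibition above the mean plus 3 SD of compounds within the control limits, set per campaign, cut at about 38% in these data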
S1P3 antagonist: S1P3 receptor antagonists, primary screen, cell-based; Sphingosine 1-phosphate receptor 3 (Homo sapiens), Q99500; CHO S1P3 NFAT-BLA reporter, FRET fluorescence, antagonist mode; inhibition, % at 4.98 µM; actives 0.27% (n = 170,000); AID 485, 2006;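 active means inhibition above the plate cutoff, the mean inhibition of test wells on that plate plus 3 SD, cut at about 28% in these data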;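 further: cells challenged with S1P at its EC80 of 0.8 µM; blue over green emission ratio from cleaved BLA substrate after 4 h stimulation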
Target sequence (Q99500 whole entry, looked up): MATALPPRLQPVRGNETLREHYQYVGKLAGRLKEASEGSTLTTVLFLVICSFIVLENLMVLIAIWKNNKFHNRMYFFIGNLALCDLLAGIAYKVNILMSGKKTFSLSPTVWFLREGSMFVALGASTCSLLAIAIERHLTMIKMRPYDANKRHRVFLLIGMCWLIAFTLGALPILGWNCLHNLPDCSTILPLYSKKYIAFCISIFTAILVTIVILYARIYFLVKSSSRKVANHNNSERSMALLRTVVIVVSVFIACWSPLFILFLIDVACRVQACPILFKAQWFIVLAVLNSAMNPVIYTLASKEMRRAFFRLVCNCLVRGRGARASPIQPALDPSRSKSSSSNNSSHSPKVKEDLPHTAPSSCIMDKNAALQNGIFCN
S1P4 ag: S1P4 receptor agonists, primary screen, cell-based | Sphingosine 1-phosphate receptor 4 (Homo sapiens), O95977 | S1P4-expressing cell line, agonist reporter assay | activation, % at 4.98 µM | actives 0.35% (n = 220,000) | AID 1509, 2009; in the data active means activation above about 11%
S1P4 antagonist: S1P4 receptor antagonists, primary screen, cell-based | AID 1510, 2009 | S1P4-expressing cells, antagonist mode, reporter read-out | Sphingosine 1-phosphate receptor 4 (Homo sapiens), O95977 | inhibition, % at 4.98 µM | actives 0.26% (n = 220,000); in the data active means inhibition above about 29%
Hsp70 act: Hsp70 transcriptional activators, primary screen, cell-based, HeLa, Hsp70 promoter luciferase, luminescence, 10 µM. HeLa Hsp70 promoter luciferase reporter; scaled: vehicle 0, proteasome-inhibitor control 100%. activation, % at 10 µM. actives 0.04% (n = 200,000). AID 1203, 2008;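 active means activation above the mean across all tested compounds plus 3 SD, cutoff set per campaign, cut at about 5.5% in these data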
S1P4 agonist cf: S1P4 receptor agonists, retest, confirmation, cell-based, high throughput. shares compounds with S1P4 ag. S1P4 agonist cell-based reporter assay. activation, % at 4.98 µM. actives 7% (n = 740); in the data active means activation above about 12%
S1P1 agonist: S1P1 receptor agonists, human, counter-screen for S1P4 agonist project, cell-based. shares compounds with S1P4 ag. S1P1 agonist cell-based assay, activation. activation, % at 4.98 µM. actives 4% (n = 740). AID 1563, 2009; in the data active means activation above about 21%
Hits are given with their value; – = inactive; · = no result given.

SMILES	Pf gametocyte	S1P3 antagonist	S1P4 ag	S1P4 antagonist	Hsp70 act	S1P4 agonist cf	S1P1 agonist
CC12CCC(C(=O)Nc3ccncc3)(CC1O)C2(C)C (configuration not stated)	–	–	–	–	·	·	·
CN(C1=C(N2CCCCC2)C(=O)c2ccccc2C1=O)c1ccccc1	·	·	12	–	–	–	–
CCOC(=O)N1CCC(N2C(=O)c3ccc(C(=O)O)cc3C2=O)CC1	·	–	–	–	–	·	·
CCOC(=O)CN1C(=O)C(C)(C)Oc2ccc(C(=O)NC(C)(C)CC)cc21	·	–	28	–	–	–	–
c1ccc(CCN(Cc2ccccc2)Cc2nc(C3CC3)no2)cc1	–	–	–	–	–	·	·
O=C(CCN1C(=O)c2ccccc2C1=O)NC1=NCCS1	–	–	25	–	–	–	–
Cc1ccc2nc3c(cc(C#N)c(=O)n3-c3nccs3)c(=O)n2c1	·	–	31	–	–	15	24
O=C(NCC(c1ccco1)N1CCN(c2ccccc2F)CC1)OCc1ccccc1 (configuration not stated)	–	–	33	–	–	–	–
COc1ccc(S(=O)(=O)Nc2ccc3c(c2)C(=O)N([C@H](C)CO)C[C@H](C)[C@@H](CN(C)C(=O)Nc2ccccc2)O3)cc1	–	·	·	·	·	·	·
Cc1nn(-c2cc(C(F)(F)F)ccc2Cl)c2nc(C(Cl)(Cl)Cl)[nH]c(=O)c12	–	–	–	–	·	·	·
Cc1ccc(-c2cc(N)n(-c3ccc(F)cc3)n2)cc1	–	–	–	–	–	·	·
CN1CCN(S(=O)(=O)c2ccc(NC(=O)c3ccc(F)cc3Cl)cc2)CC1	–	·	·	·	·	·	·
COc1cc(C(=O)NCc2ccncc2)cc(OC)c1OC	–	–	14	–	–	–	–
C[C@@H]1CN([C@@H](C)CO)C(=O)Cc2cc(NC(=O)C3CCCCC3)ccc2O[C@H]1CN(C)S(=O)(=O)c1ccccc1	–	·	·	·	·	·	·
O=S(=O)(c1ccc(-c2cn3ccccc3n2)cc1)N1CCOCC1	–	·	68	–	–	–	–
O=C(N/N=C/c1ccc(-c2ccccc2Cl)o1)c1ccccc1	–	–	–	–	–	·	·
CN1c2ccccc2Oc2nnc(Cl)cc21	–	–	–	–	–	·	·
Cc1ccc(CCC(=O)Nc2ccccc2F)s1	–	–	185	–	–	–	–
O=C(COC(=O)c1ccc(Cl)c(S(=O)(=O)N2CCCCC2)c1)NCC1CCCO1 (configuration not stated)	–	–	–	–	–	·	·
COCCNC(=O)CSc1nc2cc3c(cc2c(=O)n1Cc1ccco1)OCO3	–	·	–	–	–	·	·
CCCOc1ccc(/C=N/Nc2ccc(C(=O)O)cc2)c(OCCC)c1	–	–	12	–	–	–	–
CCCCOc1ccc(C(=O)N/C(=C/C=C/c2ccccc2)C(=O)NCCCO)cc1	–	–	13	–	–	–	–
CN(C)Cc1nnnn1-c1ccccc1	–	–	–	–	·	·	·
COc1ccccc1N=c1oc2cc(O)ccc2cc1C(N)=O	56	–	27	–	–	–	–
CCCOc1ccccc1C1C(C(=O)OC)=CN(C(C)C)C=C1C(=O)OC	–	–	18	–	–	–	–
SMILES	Pf gametocyte	S1P3 antagonist	S1P4 ag	S1P4 antagonist	Hsp70 act	S1P4 agonist cf	S1P1 agonist
CCOC(=O)c1cnn2c1[nH]c(=O)c1ccccc12	·	·	255	–	–	–	–
CCOC(=O)c1ccc2c(c1)C(=O)N(C1CCCCC1)C2=O	–	–	25	–	–	–	–
CCOc1cc(C2NC(=O)NC(c3ccccc3)=C2C(=O)c2ccccc2)c(Br)cc1OCC(=O)O (configuration not stated)	–	–	–	–	–	·	·
O=C(N[C@@H](Cc1ccccc1)C(=O)OCc1ccccc1)c1nc[nH]c1C(=O)NCc1ccccc1	–	–	20	–	–	32	–
O=C(CN1C(=O)NC2(CCSC2)C1=O)N1CCN(c2ccc(F)cc2)CC1 (configuration not stated)	–	·	18	–	–	–	–
O=C1NC(=S)N/C1=C/c1ccc2ccccc2c1	–	·	·	·	·	·	·
CCOc1ccc(NC(=O)CCn2c(=O)[nH]c3ccsc3c2=O)cc1	·	·	24	–	–	–	–
O=C(Cn1cnc([N+](=O)[O-])n1)NCc1ccccc1	–	·	–	–	–	·	·
O=C1CC(c2ccccc2)CC(=O)N1c1ccc(C(F)(F)F)cc1	–	·	·	·	·	·	·
COc1ccccc1Nc1nc(C)cc(C)n1	–	·	·	·	·	·	·
CCCc1nnc(NC(=O)CCC(=O)NCc2ccc(OC)cc2)s1	–	–	–	–	·	·	·
C=CCN1N=C(c2ccc(NC(=O)c3ccccc3)cc2)CSC1=O	–	–	–	–	–	·	·
CCOC(=O)N1CCC(N2Cc3cccc(C(=O)Nc4ccc(CC)cc4)c3C2=O)CC1	–	·	12	–	–	–	–
COc1ccc([C@H]2CC(=O)C=C(/C=C/c3ccccc3)C2)cc1OC	–	·	·	·	·	·	·
CCOC(=O)c1c(NC(C)=O)sc2c(O)c(Br)cc(Br)c12	–	–	62	–	–	–	–
CCOC(=O)c1c(NC(=O)CN2CCCc3ccccc32)sc(C(C)=O)c1C	–	–	16	–	–	–	–
COc1cccc(N=c2oc3cc(O)ccc3cc2C(=O)NCC2CCCO2)c1 (configuration not stated)	–	–	17	–	–	–	–
CCOC(=O)c1sc(-c2ccc(Cl)cc2Cl)nc1O	–	–	–	–	·	·	·
O=c1c2c(nc3nc(NCc4cccc5ccccc45)[nH]n13)CCC2	·	–	–	–	–	·	·
CC(/C=N/N1CCN(c2ccccn2)CC1)=C\c1ccccc1	–	–	11	–	–	–	–
COc1ccc(C2CC(c3ccc(Br)cc3)=NN2C(=O)c2cccnc2)cc1 (configuration not stated)	–	–	12	–	–	–	–
O=C(N/N=C/C1CC=CCC1)c1cc(-c2cccnc2)nc2ccccc12 (configuration not stated)	–	–	–	–	–	·	·
CCOC(=O)N1CCC(N2Cc3cccc(C(=O)Nc4ccc(F)cc4)c3C2=O)CC1	–	·	–	–	–	·	·
COc1ccccc1Nc1ccc(N)cc1	–	–	13	–	–	–	–
Cc1cccc(N=c2oc3cc(O)ccc3cc2C(N)=O)c1	–	–	48	–	–	–	–
COc1ccc(CCNC(=O)Cn2c(=O)n(-c3ccc(F)cc3F)c(=O)c3sccc32)cc1OC	–	–	–	–	–	·	·

High-throughput results (PubChem BioAssay)
